Experimental data taken from PubChem BioAssay (EPA / NIEHS).
Inconclusive results are not listed. Calls of active or inactive are those of the source. Rule for the calls: active = hit-call score of the fitted dose curve at least 0.9, where 1 is the maximum; inconclusive = response in the unintended direction; inactive = score below 0.9.

Target: Serine/threonine-protein phosphatase PP1-alpha catalytic subunit (Homo sapiens) (UniProt P62136)
Experiment: NVS_ENZ_hPPP1CA: NovaScreen (NVS) Enzymatic Assay for human Protein Phosphatase 1 Aatalytic subunit Alpha (PPP1CA) (AID 2283200)
Description: NVS_ENZ_hPPP1CA is a biochemical, single-readout assay that uses extracted gene-proteins in a cell-free assay. Measurements were taken 1.33 hours after chemical dosing in a 384-well plate.NVS_ENZ_hPPP1CA is one of one assay component(s) measured or calculated from the NVS_ENZ_hPPP1CA assay. It is designed to make measurements of enzyme activity, a form of enzyme reporter, as detected with fluorescence intensity signals by Fluorescence and electrophoretic mobility shift technology.Data from the assay component NVS_ENZ_hPPP1CA was analyzed into 1 assay endpoint. This assay endpoint, NVS_ENZ_hPPP1CA, was analyzed in the positive analysis fitting direction relative to DMSO as the negative control and baseline of activity. Using a type of enzyme reporter, loss-of-signal activity can be used to understand changes in the enzymatic activity as they relate to the gene PPP1CA. Furthermore, this assay endpoint can be referred to as a primary readout, because this assay has produced multiple assay endpoints where this one serves a enzymatic activity function. To generalize the intended target to other relatable targets, this assay endpoint is annotated to the phosphatase intended target family, where the subfamily is serine/threonine phosphatase.
Binding assays used specific radioligands (tritiated, iodinated) with non-radioactive competitive displacement ligands in agonist or antagonist protocols (as indicated) and various reference compounds and inhibitors to titrate specific binding to receptors and transporters. Most enzyme assays (CYPs, kinases, phosphatases, proteases, HDACs) used recombinant protein and specific substrates (fluorescence mostly, some colorimetric and radioactive) and inhibitors, followed by a biochemical separation of substrate and product. All assays for the biochemical HTS were initially run in duplicate at a single concentration (10 uM for CYP450 assays and 25 uM for all others). Assay-chemical combinations meeting a pre-defined threshold (e.g., 30% inhibition and other criteria defined below) were then run in singleton concentration-response format with maximum concentration of 20 uM for CYPs and 50 uM for all others. Each assay was run with positive and negative controls, and concurrent controls on every plate. The follow-up (secondary) screen tested active chemical-pairs in concentration series, as well as a few additional assays not tested in the primary screen, some selected negative inactives, and several cases re-run in the concentration series for confirmatory purposes.

Chain of Serine/threonine-protein phosphatase PP1-alpha catalytic subunit (Homo sapiens) (P62136 whole entry, looked up): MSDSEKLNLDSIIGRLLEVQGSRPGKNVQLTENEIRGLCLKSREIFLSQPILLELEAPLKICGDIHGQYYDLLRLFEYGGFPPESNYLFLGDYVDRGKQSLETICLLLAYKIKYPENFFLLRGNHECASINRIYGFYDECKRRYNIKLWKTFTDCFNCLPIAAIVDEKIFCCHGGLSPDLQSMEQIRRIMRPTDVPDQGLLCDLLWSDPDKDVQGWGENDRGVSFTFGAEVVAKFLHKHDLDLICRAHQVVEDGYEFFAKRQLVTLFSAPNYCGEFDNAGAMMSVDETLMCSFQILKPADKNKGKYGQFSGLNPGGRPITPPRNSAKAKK

Row | SMILES | outcome | AC50
1 | O=c1n(CC2CO2)c(=O)n(CC2CO2)c(=O)n1CC1CO1 (stereo not given) | inactive | 
2 | Nc1nc2ncc(CNc3ccc(C(=O)N[C@@H](CCC(=O)O)C(=O)O)cc3)nc2c(=O)[nH]1 |  | 8.97 µM (active)
3 | Cc1ccc(N)cc1O | inactive | 
4 | CCCCCCc1ccc(O)cc1O | inactive | 
5 | O=C(O)c1cccc(Oc2ccccc2)c1 | inactive | 
6 | COCCOCCOCCOC | inactive | 

Target: human Protein Tyrosine Phosphatase Non-receptor Type 1 (PTPN1), PTPN1 (gene 5770) (UniProt P18031)
Experiment: NVS_ENZ_hPTPN1: NovaScreen (NVS) Enzymatic Assay for human Protein Tyrosine Phosphatase Non-receptor Type 1 (PTPN1) (AID 2283201)
In short: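 Chemicals were first tested in duplicate at 25 uM, and those passing threshold went on to singleton concentration series topping at 50 uM. Recombinant enzyme, specific substrate, product separated by mobility shift, fluorescence read at 1.33 h; activity loss relative to DMSO.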

Chain of human Protein Tyrosine Phosphatase Non-receptor Type 1 (PTPN1), PTPN1 (gene 5770) (P18031 whole entry, looked up): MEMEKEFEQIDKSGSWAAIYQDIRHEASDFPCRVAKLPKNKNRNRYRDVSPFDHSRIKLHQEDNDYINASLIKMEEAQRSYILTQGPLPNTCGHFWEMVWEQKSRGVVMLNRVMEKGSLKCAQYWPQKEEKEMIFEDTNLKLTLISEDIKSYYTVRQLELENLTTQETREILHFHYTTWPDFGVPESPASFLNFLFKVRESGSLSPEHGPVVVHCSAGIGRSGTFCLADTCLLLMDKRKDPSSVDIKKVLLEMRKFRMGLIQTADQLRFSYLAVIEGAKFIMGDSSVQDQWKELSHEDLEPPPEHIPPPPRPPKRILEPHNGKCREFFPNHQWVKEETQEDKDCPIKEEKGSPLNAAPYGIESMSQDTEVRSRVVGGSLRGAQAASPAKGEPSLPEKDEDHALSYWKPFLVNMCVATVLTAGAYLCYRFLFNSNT

Row | SMILES | outcome
7 | CC(C)c1cccc(C(C)C)c1N1C(=O)c2ccc(O)cc2C1=O | inactive
8 | CN(C)c1ccc(N=NS(=O)(=O)O)cc1 | inactive
9 | CCCCCCCCCCCCc1ccccc1 | inactive
10 | Cc1ccc(N)cc1O | inactive

Target: Tyrosine-protein phosphatase non-receptor type 11 (Homo sapiens) (UniProt Q06124)
Experiment: NVS_ENZ_hPTPN11: NovaScreen (NVS) Enzymatic Assay for human Protein Tyrosine Phosphatase Non-receptor Type 11 (PTPN11) (AID 2283202)
In short: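 Compounds first tested in duplicate at 25 uM; those reaching ~30% inhibition rerun in singleton concentration-response, top 50 uM. Phosphatase activity measured after 0.5 h by fluorescence with mobility-shift separation, relative to DMSO.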

Chain of Tyrosine-protein phosphatase non-receptor type 11 (Homo sapiens) (Q06124 whole entry, looked up): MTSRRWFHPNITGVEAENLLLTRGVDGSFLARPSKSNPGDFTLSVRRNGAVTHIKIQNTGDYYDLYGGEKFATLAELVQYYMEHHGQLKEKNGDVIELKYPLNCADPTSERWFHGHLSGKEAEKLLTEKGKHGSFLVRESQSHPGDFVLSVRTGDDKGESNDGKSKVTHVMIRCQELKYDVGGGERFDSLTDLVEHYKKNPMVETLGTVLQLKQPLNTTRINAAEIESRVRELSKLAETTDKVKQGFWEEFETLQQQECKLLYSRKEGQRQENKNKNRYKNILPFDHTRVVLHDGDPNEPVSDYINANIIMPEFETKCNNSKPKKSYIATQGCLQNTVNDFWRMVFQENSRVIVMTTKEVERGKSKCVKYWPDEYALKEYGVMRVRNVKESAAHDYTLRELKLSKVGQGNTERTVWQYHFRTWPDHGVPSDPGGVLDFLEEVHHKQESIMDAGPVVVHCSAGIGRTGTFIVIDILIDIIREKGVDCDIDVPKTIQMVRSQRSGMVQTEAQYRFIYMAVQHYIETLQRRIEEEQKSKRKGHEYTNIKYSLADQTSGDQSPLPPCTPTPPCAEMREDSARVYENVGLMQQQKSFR

Row | SMILES | AC50 | outcome
11 | Nc1nc2ncc(CNc3ccc(C(=O)N[C@@H](CCC(=O)O)C(=O)O)cc3)nc2c(=O)[nH]1 | 30.2 µM (active) | 
12 | O=C(O)c1cccc(Oc2ccccc2)c1 |  | inactive
13 | O=C(O)c1cc(N=Nc2ccc(S(=O)(=O)Nc3ccccn3)cc2)ccc1O |  | inactive
14 | O=C(CCCCCCCCc1cccnc1)N1CCC(C=C(c2ccccc2)c2ccccc2)CC1 |  | inactive
15 | CC[C@H](C)C(=O)O[C@H]1C[C@@H](C)C=C2C=C[C@H](C)[C@H](CC[C@@H]3C[C@@H](O)CC(=O)O3)[C@H]21 |  | inactive
